The values that follow come from PubChem BioAssay (NCI).

Molecules are shown by their SMILES. “And” between values parts separate entries of the source, which are not always exact repeats. Identical values can stand only once. This is part of a sample that, as a whole, favours compounds with a hit. Of some 83,000 tested, about 20% had one in any assay.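 Results are percent growth after 48 hours of single-concentration exposure. 100 means growth as in untreated cells, lower positive values show inhibition; negative values down to -100 show cell death.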 The source made the active and inactive calls.

This assay concerns A498 renal. In words: NCI-60 one-dose screen, 48 h (100 = growth as untreated, 0 = no growth, -100 = all killed). As to conditions: 10 µM. How it is done:
Growth inhibition of the A498 human tumor cell line is measured as a screen for anti-cancer activity. Cells are grown in 96 well plates and exposed to the test compound for 48 hours. Compounds are tested at a single concentration, which is 10^-5 M for most compounds. The reported endpoint is percent growth (GI% or GIPRCNT), where numbers from 0 - 100% represent growth inhibition, and numbers from -100% - 0 represent cell death. For example, a value of 40 represents 60% growth inhibition. A value of 0 means no net growth occurred over the course of the experiment. A value of -40 indicates 40% of cells at the beginning of the experiment died by the end of the experiment. A value of -100 means all cells are dead at the end of the experiment.
NCI-60 Human Tumor Cell Lines Screen was performed using the standard one-dose NCI protocol, which is described in more detail at https://dtp.cancer.gov/discovery_development/nci-60/default.htm.
Compounds with GIPRCNT values below 10 were considered active. Activity score was based on GIPRCNT using the following formula: […]
Score is 0 for GIPRCNT values of 100 or above, 50 for GIPRCNT values of 0, and 100 for GIPRCNT values of -100.
As to `COc1cc2c(cc1OC)C13CCN4CC5=CCOC6CC(=O)N2C1C6C5CC43` (stereo not given), the growth is 108% (inactive) and 87.2% (inactive). The figure for `Cc1cc(C(C)(C)c2ccc(O)c(C)c2)ccc1O` is 102% (inactive); for `CC(=O)[O][Hg][c]1c(C)c(C)cc(C)c1C` it is 101% (inactive). Then `O=C1C=Cc2ccccc2C1=O`, with 91.3% (inactive); and `[O-][n+]1ccccc1S`, with 78.7% (inactive); and `COS(=O)(=O)c1ccccc1`, with 112% (inactive). Regarding `ClCc1ccc2ccccc2n1`, the growth is 98.1% (inactive). Then `CC(Cc1ccc2c(c1)OCO2)NN` (stereo not given), with 77.2% (inactive); and `CN(CCCl)c1ccc(/C=C/C2=[N+](C)c3ccccc3C2(C)C)cc1`, with 66.3% (inactive).

For `CC(C)C1(NC(=O)C2CC3c4cccc5[nH]cc(c45)CC3N(C)C2)OC2(O)C3CCCN3C(=O)C(Cc3ccccc3)N2C1=O` (stereo not given), the growth is 97.5% (inactive). On to `NNc1ccccc1`, for which the growth is 97.5% (inactive).

On to `COc1cc([C@@H]2c3cc4c(c(O)c3C[C@H]3COC(=O)[C@@H]32)OCO4)cc(OC)c1OC`, for which the growth was -29.1% (active).

As for `Cc1cc(C)c(C[N+](C)(C)C)c(C)c1C`, the growth is 8.63% (active). Then `Oc1c(I)cc(I)cc1I`, with 97.9% (inactive); and `C[C@@H]1C[C@@H]([C@H](O)CC2CC(=O)NC(=O)C2)C(=O)[C@@H](C)C1`, with 17.7% (inactive); and `COc1cc2c(c(OC)c1OC)-c1ccc(O)c(=O)cc1[C@@H](NC(C)=O)CC2`, with 63.7% (inactive). Consider `O=[N+]([O-])/C=C/c1ccc(Cl)cc1[N+](=O)[O-]`, for which the growth was 106% (inactive). The figure for `Oc1c(Cl)cc(Cl)c2ccccc12.[Cu+2]` is 106% (inactive); for `O=C1CCC(=O)N1SC(Cl)(Cl)Cl` it is 127% (inactive); for `Oc1ccccc1-c1ccccc1` it is 85.5% (inactive) and 108% (inactive). The figure for `O=[N+]([O-])/C=C\c1ccc2c(c1)OCO2` is 96.5% (inactive); for `COc1ccccc1[As]=[As]c1ccccc1OC` (stereo not given) it is -96.3% (active). Then `CCCCCCCC[N+]12CN3CN(CN(C3)C1)C2`, with 95.2% (inactive). Turning to `CC12OOC(c3ccccc31)c1c2ccc2ccccc12` (stereo not given), the growth is 133% (inactive). Then `O=[P+](O)c1ccccc1`, with 104% (inactive). Then `O=c1[nH]c2ccccc2n1C1CCN(CCCC(c2ccc(F)cc2)c2ccc(F)cc2)CC1`, with 27.2% (inactive) and -9.09% (active). Then `COc1cc(/C=C/[N+](=O)[O-])cc(OC)c1OC`, with 47.1% (inactive). Consider `O=S(=O)(F)c1ccc(Cl)cc1`, for which the growth is 122% (inactive). Regarding `[Cl][Sn]([c]1ccccc1)([c]1ccccc1)[c]1ccccc1`, the growth is -91% (active).

As to `COc1cc(/C=C(/C)[N+](=O)[O-])ccc1O`, the growth is 87.9% (inactive) and 100% (inactive).

Consider `O=[N+]([O-])/C=C/c1ccc([N+](=O)[O-])cc1`, for which the growth is 19.7% (inactive) and 126% (inactive). The figure for `C/C1=C\[C@H](C)C[C@H](C)OC(=O)C[C@H](c2ccc(O)cc2)NC(=O)[C@@H](Cc2c(Br)[nH]c3ccccc23)N(C)C(=O)[C@H](C)NC(=O)[C@@H](C)C1` is -78.8% (active); for `COC1CC2C=C(C)/C=C/C=C/C(=O)NC(c3ccccc3)C/C=C/CCC(O)CC(=O)C2=C1O` (stereo not given) it is -87.7% (active). The figure for `O=C(CBr)Nc1ccccc1` is 108% (inactive); for `O=C(O)c1cc(Cc2ccc(O)c(C(=O)O)c2)ccc1O` (tested in a mixture with another compound) it is 84.7% (inactive). Then `COc1ccccc1/C=C/[N+](=O)[O-]`, with 109% (inactive); and `CC/C(=C/c1ccc(OC)cc1)[N+](=O)[O-]`, with 85.5% (inactive). In the case of `Cc1ccc(C(=O)C2C(c3ccccc3)N2C2CCCCC2)cc1` (stereo not given), the growth is 105% (inactive) and 89% (inactive).

Turning to `C[CH2][Hg][S]c1ccccc1C(=O)O`, the growth is 18.1% (inactive). Then `Cc1cc([N+](=O)[O-])c2ccccc2[n+]1[O-]`, with -59.8% (active) and -80.3% (active).
